# Measured values reported in PubChem BioAssay AID504834 (National Center for Advancing Translational Sciences (NCATS), 2011).
# The whole screen tested about 320,000 compounds, of which about 22,000 (6.9%) were called active. Inconclusive results (about 27%) are left out. The list comes from a sample in which actives are over-represented; it also holds similar structures and randomly drawn compounds. A number with no mark means an inactive call. The call rests on the fitted dose curve; in most records, active means well fitted inhibition curve with a large enough effect; inconclusive means small, poorly fitted or top-dose-only effect, or another doubt; inactive means no such curve, though single readings can be large or run the other way.
# Test: Primary qHTS for delayed death inhibitors of the malarial parasite plastid, 96 hour incubation
# Conditions: P. falciparum luciferase reporter growth; series mostly up to 28.7 µM; activity change, negative = inhibition: at the top concentration
# In short: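 Compounds incubated with erythrocytes infected by luciferase-expressing P. falciparum (2% hematocrit, 0.05% parasitemia final) for 96 hours, 37 C in 5% CO2. Growth inhibition scored as decreased luciferase luminescence.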
# On the % scale 0 is the no-effect control and ±100 the full control effect; potency means the concentration at half of the fitted maximal effect.
Structure (SMILES),"activity change, negative = inhibition",Potency
COc1ccccc1CNC(=O)CSc1nc(=O)n(Cc2ccncc2)c2c1CCC2,,14.7 µM (active)
Nc1c(N(Cc2ccco2)C(=O)c2cccc(F)c2)c(=O)[nH]c(=O)n1Cc1ccccc1,-29.7%,
NC(=O)c1ccsc1NC(=O)COC(=O)Cc1n[nH]c(=O)c2ccccc12,56.7%,
CC[C@]1(O)CC2CN(CCc3c([nH]c4ccccc34)[C@@](C(=O)OC)(c3cc4c(cc3OC)N(C=O)[C@H]3[C@@](O)(C(=O)OC)[C@H](OC(C)=O)[C@]5(CC)C=CCN6CC[C@]43[C@@H]65)C2)C1 (some centres not stated),,0.262 µM (active)
O=C(CCC1CCN(C(=O)c2cccc(Cl)c2F)CC1)Nc1ccccc1,-20.8%,
CCOC(=O)C1=C(N)N(c2ccc(C)cc2)C2=C(C(=O)CCC2)C1c1cccs1 (configuration not stated),,3.7 µM (active)
CCN(C(=O)COC(=O)C1CCN(S(=O)(=O)c2ccc(C)c(C)c2)CC1)C1CCS(=O)(=O)C1 (configuration not stated),-1.93%,
Cc1cc(C)nc(Nc2n[nH]c(-c3ccccc3N)n2)n1,227%,
CCc1ccc(OCC2c3cc(OC)c(OC)cc3CCN2C(C)=O)cc1 (configuration not stated),3.03%,
COc1ccc(-c2nc(CS(=O)CC(=O)NCc3ccccc3)c(C)o2)cc1OC (configuration not stated),,13.1 µM (active)
CCOC(=O)C(C)N(c1ccccc1Cl)S(C)(=O)=O (configuration not stated),7.23%,
O=C(NCCCN1CCOCC1)c1cnn2c(-c3ccccc3)cc(-c3ccccc3)nc12,,9.28 µM (active)
Cc1nc2ccc(C(=O)N3CCN(c4ccccc4)CC3)cc2s1,-6.37%,
O=C(Nc1cccc(NC(=O)c2ccc(Br)cc2)c1)c1ccccc1,71.5%,
Cc1cccn2c(=O)c3cc(C#N)c(=O)n(CCCN4CCOCC4)c3nc12,,2.62 µM (active)
COc1ccc(NC(=O)CN(C)C(=O)c2ccc(NC3CC3)c([N+](=O)[O-])c2)cc1,-25.4%,
CC(=O)c1c(N2CCOCC2)nc(=S)n(Cc2ccccc2)c1C,,0.329 µM (active)
O=C(O)CCCn1cc(NC(=O)COc2cccc(Cl)c2)cn1,,14.7 µM (active)
Cc1nn2c(NCCN(C)C)c3c(nc2c1-c1ccccc1)CCC3,,11.7 µM (active)
C#Cc1ccc([C@@H]2C=C(C(=O)O)O[C@H](OCCCCO)C2)cc1,60.2%,
O=S(=O)(NCc1cccnc1)c1ccc(Br)s1,-3.44%,
Cc1ccc(S(=O)(=O)N2CCC(C(=O)NCC3CCCO3)CC2)cc1 (configuration not stated),-25.5%,
CC(=O)NC(CC(=O)Nc1nc(-c2ccccc2)c(C(C)=O)s1)c1ccccc1 (configuration not stated),3.68%,
O=C(CSc1nnc(-c2cnccn2)n1Cc1ccco1)c1ccc(Cl)c(Cl)c1,12.7%,
OC(c1ccccc1)C(CN1CCOCC1)c1ccccc1 (configuration not stated),-25.2%,
CC(C)NC(=O)CCCn1c(=S)[nH]c2cc3c(cc2c1=O)OCO3,4.1%,

Structure (SMILES),"activity change, negative = inhibition",Potency
Cn1cc(CCC(=O)N2CCCC(C(=O)c3ccc(C(C)(C)C)cc3)C2)cn1 (configuration not stated),0.855%,
COc1ccc(CC(=O)Nc2ccc3c(c2)CCC3)cc1S(=O)(=O)N1CCOCC1,0%,
COc1ccc(NC(=O)CCCNC(=O)Cn2cnc3sc4c(c3c2=O)CCCC4)cc1OC,-7.58%,
CCOC(=O)Cn1c(=O)n(Cc2ccc(OC)cc2)c(=O)c2cccnc21,28.9%,
CCn1nnnc1SCC(=O)Nc1ccc(N(C)C)cc1,-5.23%,
S=C(Nc1cccc(Cl)c1)Nc1ccc2c(c1)OCCO2,0%,
CCOc1ccccc1NC(=O)C1CCC(CNc2c(N3CCOCC3)c(=O)c2=O)CC1 (configuration not stated),-10.4%,
CSc1nnc(C2CCCN(CC(=O)Nc3ccccc3N3CCOCC3)C2)n1C(C)C (configuration not stated),-0.457%,
N#Cc1cccc(CN2CCC(=O)N([C@H](CO)c3ccccc3)CC2)c1,-14.1%,
Cc1ccc(N(C(=O)c2snc(C(N)=O)c2N)C(C(=O)NCC2CCCO2)c2c[nH]c3ccccc23)cc1 (configuration not stated),0%,
O=C(N/N=C/c1ccco1)c1csc2c1CCCC2,1.77%,
Cc1ccc(S(=O)(=O)N2CCN(C(=O)c3ccccc3-c3nc4ccccc4s3)CC2)c(C)c1,-14.7%,
COc1ccc(CNC(=O)C2CC(c3ccc(C(F)(F)F)cc3)=NO2)cc1 (configuration not stated),61.6%,
O=C(CCNC(=O)c1ccccc1)Nc1nc2ccccc2s1,80.1%,
COC(=O)c1ccc(N2CCOCC2)c(NC(=O)c2ccc(Br)o2)c1,33.6%,
CC(OC(=O)Cc1ccc(F)cc1)C(=O)N1CCc2ccccc21 (configuration not stated),33.6%,
COC(=O)c1sc(NC(=O)COC(=O)C2CCC2)c(C(=O)OC)c1C,-1.55%,
CCOC(=O)CNC(=O)N1c2ccccc2Sc2ccccc21,17.9%,
COc1ccc(C(=O)N[C@H](C(=O)NCc2ccccc2)C(C)C)cc1,13.7%,
COC(=O)C1CCN(C(=O)NC2CC(=O)N(c3ccc4c(c3)OCCO4)C2)CC1 (configuration not stated),15.2%,
Nc1ccccc1C(=O)NC1CCCCNC1=O (configuration not stated),13.7%,
COc1ccccc1CNC(=O)COn1nnc2ccc(S(=O)(=O)N3CCOCC3)cc21,-2.01%,
O=C(NC1C2CC3CC(C2)CC1C3)c1ccc(N2CCNCC2)c([N+](=O)[O-])c1 (configuration not stated),12.4%,
COc1ccc(CN2CCN(Cc3ccc(OC)c(OC)c3OC)CC2)cc1,-5.74%,
Cc1nn(C)c(Cl)c1CN1CCC(Oc2ccc(C(=O)N3CCCC3)cc2)CC1,50%,
O=C(Nc1cccc2ncccc12)c1ccc(-c2ccc(Cl)cc2Cl)o1,12.7%,

Structure (SMILES),"activity change, negative = inhibition",Potency
CCn1cc(C(=O)N2CCN(Cc3ccc4c(c3)OCO4)CC2)c2cc(OC)c(OC)cc2c1=O,15.9%,
CC(=O)NC1CCN(CC(=O)Nc2nccs2)CC1,-1.24%,
COC(=O)c1ccccc1N=Nc1c(C)[nH][nH]c1=O,-0.0243%,
CC1(c2ccc3ccccc3c2)NC(=O)NC1=O (configuration not stated),15.2%,
CC(Oc1ccccc1[N+](=O)[O-])C(=O)N/N=C/c1ccoc1 (configuration not stated),39.7%,
Cc1ccccc1C(OCC(O)CN1CCCCC1CCO)c1ccccc1 (configuration not stated),144%,
Cc1cc(NC(=O)[C@H](C)NC(=O)c2ccco2)ccc1Br,-0.221%,
COc1cccc(C(=O)Nc2nnc(S(=O)(=O)N(C)c3ccccc3)s2)c1,3.28%,
O=[N+]([O-])c1ccc(N=Cc2c(O)ccc3ccccc23)cc1,17.6%,
COC(=O)COc1ccc2c(c1C)O/C(=C\c1ccco1)C2=O,86.9%,
COc1cccc(/C=N/Nc2cc(C)nc(-c3ccccc3O)n2)c1O,,0.37 µM (active)
Cc1ccc(-c2noc(CCC(=O)Nc3ccccc3N3CCN(C)CC3)n2)cc1,-10.9%,
COc1cc(OC)cc(-c2cc3nc(C4CCN(C(=O)OC(C)(C)C)CC4)cc(=O)n3[nH]2)c1,,1.65 µM (active)
CCCCC(CC)CNCc1cccn1CCN1CCOCC1 (configuration not stated),,11.7 µM (active)
O=C(CC(=O)N/N=C\c1ccc(F)cc1)NCCc1ccccc1,2.04%,
Cc1cccc(C)c1NC(=O)CNC(=O)c1c(C)nn(-c2ccccc2)c1C,-4.55%,
O=C(Nc1ncccc1O)c1ccc(C(=O)c2ccccc2)cc1,,0.928 µM (active)
COc1ccccc1NC(=O)CCC(=O)N1CC(C)Oc2ccc(C)cc21 (configuration not stated),7.94%,
COc1ccccc1NC(=O)CSc1nnc(CNC(=O)c2ccccc2F)o1,,1.65 µM (active)
NC(=O)c1ccc(CN2CCC(Cc3ccccc3)CC2)cc1,-16.8%,
COc1cccc(C(=O)N/N=C(\C)c2cccc(NC(=O)c3ccc(F)cc3)c2)c1OC,42.8%,
CCCCn1c(N)c(N(CCOC)C(=O)c2oc3ccc(OC)cc3c2C)c(=O)[nH]c1=O,0.114%,
Cc1nn(-c2ccccc2)c2c1C(c1ccc(F)cc1)C(C#N)=C(N)O2 (configuration not stated),52.7%,
CC1(C)CCc2nc(SCc3ccccc3)c(C#N)cc2C1,,6.57 µM (active)
COc1ccc(C(=O)OCC(=O)c2ccc(Cl)s2)c(OC)c1OC,-21.3%,
Cn1c(CC(=O)Nc2ccc(F)cc2)nnc1SCC(=O)NC1CCCCC1,-8.17%,

Structure (SMILES),"activity change, negative = inhibition",Potency
CCOC(=O)C1=C(C)N=c2s/c(=C\C(=O)OC)c(=O)n2C1c1ccc(OC)cc1 (configuration not stated),-23.7%,
Cc1ccc(NS(=O)(=O)c2cn(C)c(=O)n(C)c2=O)c(C)c1,-6.8%,
CCN(CC)CCN(C(=O)c1ccc(S(=O)(=O)N2CCOCC2)cc1)c1nc2cc3c(cc2s1)OCCO3,24.7%,
O=C(C1CCCN(S(=O)(=O)c2ccc([N+](=O)[O-])cc2)C1)N1CCCCC1 (configuration not stated),83%,
Cn1c(Nc2ccccc2)cc(=O)n(C)c1=O,11.9%,
O=C(CSc1nnnn1-c1ccc2c(c1)CCC2)Nc1ccc2c(c1)OCCO2,,10.4 µM (active)
CC(=O)c1ccc(NC(=O)CCNS(=O)(=O)c2cc(Br)cnc2N)cc1,20.4%,
Cc1ccc(S(=O)(=O)N2CCC(Oc3ccc(-n4cnnn4)cc3)CC2)cc1,76.6%,
CCOc1ccc(OCc2ccc(C(=O)N(C)c3ccccc3)o2)cc1,-9.61%,
O=C(NNC(=O)c1cc(S(=O)(=O)N2CCCCC2)ccc1Cl)c1ccccc1O,-25.4%,
CC(C)(CNC(=O)c1cc(=O)[nH]c2ccccc12)N1CCOCC1,-11.1%,
COc1ccc(/C=C/c2nnc(NC(=O)C(C)C)s2)cc1,-4.99%,
CCOC(=O)c1c(NC(=S)NC)sc2c1CCCC2,,8.28 µM (active)
CCC1=Nc2cc(C(=O)NCCCN3CCOCC3)ccc2Sc2ccc(Br)cc21,0.73%,
C[C@@H](NC(=O)[C@@H]1Cc2ccccc2CN1)C(=O)NC1CCCC1,-9.37%,
CC(C)(C)OC(=O)NCCCCCC(=O)N/N=C/c1coc2ccccc2c1=O,80.7%,
O=C(O)Cc1sc(-c2ccc(C(=O)O)cc2)nc1-c1ccccc1,3.9%,
COc1ccccc1C(=O)NCC(=O)NCCSc1ccc(Br)cc1,-14.1%,
C/C(=N\NC(N)=S)c1ccncc1,17.4%,
O=C1NNC(c2ccccc2)=N/C1=C\c1ccc(Cl)cc1,,8.28 µM (active)
Cc1cc(NC(=O)C(C)SCC(=O)Nc2ccccc2N2CCCCC2)no1 (configuration not stated),,9.28 µM (active)
COc1ccc(NC(=O)CSc2ccc(-c3ccco3)nn2)c(OC)c1,,14.7 µM (active)
O=C(c1ccccc1)N1CCN(C(=O)N2CCCCC2)CC1,10.7%,
CC1CCCCN1C(=O)CCS(=O)(=O)Cc1ccccc1 (configuration not stated),0%,
